Source: PubChem BioAssay AID1347414 (National Center for Advancing Translational Sciences (NCATS), 2020)
Records with an inconclusive call do not appear. A call without a number means that no potency is given here. The source made the active and inactive calls. Calls follow the shape of the dose curve; as a rule, active = well fitted inhibition curve with a large enough effect; inconclusive = small, poorly fitted or top-dose-only effect; inactive = no such curve, though single readings can be large or run the other way.
Potency is read from the fitted curve at half-maximal effect.

Experiment: qHTS to identify inhibitors of the type 1 interferon - major histocompatibility complex class I in skeletal muscle: Secondary screen by immunofluorescence; also: nearly all actives have a fitted effect of over 70% in size
Conditions: C25cl48 myoblasts, IFN-b induced HLA-ABC immunofluorescence, 24 h, Viability; series mostly up to 49.8 µM
In short: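 HLA-ABC immunofluorescence, with nuclear and cell-body stains, was quantified by laser scanning cytometry. Read-out followed 24 h of IFN-beta (4.0 ng/ml) stimulation of C25cl48 human myoblasts with compounds titrated 1:3 over 11 points from 50 uM, with ruxolitinib as inhibitor control.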
With Cc1ccc2nc(NCCN)c3ncc(C)n3c2c1 the Potency was “inactive”.
With COC(=O)Nc1nc2ccc(C(=O)c3ccc(F)cc3)cc2[nH]1 the Potency was “inactive”.
With CC[C@@]1(O)C(=O)OCc2c1cc1n(c2=O)Cc2cc3cc(O)ccc3nc2-1 the Potency was “inactive”.
In the case of COc1cc2c(cc1-c1c(C)noc1C)ncc1[nH]c(=O)n([C@H](C)c3ccccn3)c12, the Potency is reported as “inactive”.
With CC(=O)c1cnc2ccc(-c3cc(Cl)c(O)c(Cl)c3)nc2c1NC1CCC(CN(C)C)CC1 (centres undefined) the Potency was 14.5 µM (active).
For CC[C@@]1(O)C(=O)OCc2c1cc1n(c2=O)Cc2c-1nc1ccccc1c2/C=N/OC(C)(C)C, the Potency was “inactive”.
In the case of O=C1CN2Cc3c(ccc(Cl)c3Cl)N=C2N1, the Potency is reported as “inactive”.
For CCOC(=O)C1=C(C)NC2=C(C(=O)CC(C)(C)C2)C1c1ccc(-c2ccccc2)cc1 (centres undefined), the Potency was “inactive”.
In the case of CCC(=C/[C@H](C)C/C=C/C(C)=C/[C@@H](C)C(=O)[C@@H](C)[C@H](O)[C@@H](C)C/C(C)=C/C(=O)O)/C=C/[C@@H]1OC(=O)C=C[C@@H]1C, the Potency is reported as “inactive”.
For O=C(Nc1nc2cccc(-c3ccc(CN4CCS(=O)(=O)CC4)cc3)n2n1)C1CC1, the Potency was “inactive”.
With O=C1NC(=O)[C@@H](c2c[nH]c3ccccc23)[C@H]1c1cn2c3c(cccc13)CCC2 the Potency was “inactive”.
For CCS(=O)(=O)Nc1ccc(Oc2ccc(F)cc2F)c(-c2cn(C)c(=O)c3[nH]ccc23)c1, the Potency was “inactive”.
In the case of C=CC(=O)N1CCc2ccc(-n3c(=O)ccc4cnc5ccc(-c6cnn(C)c6)cc5c43)cc21, the Potency is reported as 16.2 µM (active).
In the case of CC1(COc2ccc3c(c2)ncn3-c2ccc3cccc(N4CCC(N)CC4)c3n2)COC1, the Potency is reported as 7.26 µM (active).
